According to PubChem BioAssay (EPA / NIEHS):
“And” between values parts separate entries of the source, which are not always exact repeats. Equal values may be shown once. The source made the active and inactive calls. How the source made its calls: active means hit-call score of the fitted dose curve at least 0.9, where 1 is the maximum; inactive means score below 0.9.

Read-out: Interferon-gamma inducible Protein 10 (IP10), CXCL10 (gene 3627)
Assay: BSK_KF3CT_IP10: BioMAP Diversity Plus: KF3CT Assay for Interferon-gamma inducible Protein 10 (IP10) Biomarker Activity (AID 2283068)
Settings: primary human keratinocytes with fibroblasts; actives raise or lower the signal
Description: BSK_KF3CT is a cell-based, multiplexed-readout assay that uses keratinocytes and foreskin fibroblasts, a human skin primary cell co-culture, with measurements taken at 24 hours after chemical dosing in a 96-well plate.BSK_KF3CT_IP10 is an assay component measured in the BSK_KF3CT assay. It measures IP-10 antibody related to regulation of gene expression using ELISA technology.Data from the assay component BSK_KF3CT_IP10 was analyzed into 1 assay endpoint. This assay endpoint, BSK_KF3CT_IP10, was analyzed with bidirectional fitting relative to DMSO as the negative control and baseline of activity. Using a type of binding reporter, gain or loss-of-signal activity can be used to understand changes in the signaling as they relate to the gene CXCL10. Furthermore, this assay endpoint can be referred to as a primary readout, because this assay has produced multiple assay endpoints where this one serves a signaling function. To generalize the intended target to other relatable targets, this assay endpoint is annotated to the cytokine intended target family, where the subfamily is chemotactic factor.
The levels of cell surface (or secreted, indicated by the prefix "s") biomarker endpoints were measured by ELISA. Overt cytotoxicity to cells in confluent adherent cultures (all systems other than the BT system) was assessed by measuring total protein levels using sulforhodamine B (SRB) staining in parallel cultures at the time of biomarker measurements, indicated as SRB endpoints. For proliferation assays for adherent cell types, individual cell types are cultured at sub-confluence and relative cell numbers quantified by SRB staining at time points optimized for each system (48 h: 3C and CASM3C systems; 72 h: BT and HDF3CGF systems; 96 h: SAg system). SRB was performed by staining cells with 0.1% SRB after fixation with 10% TCA and reading wells at 560 nm.Viability and proliferation of PBMC (T cells) was quantified by Alamar Blue reduction for the SAg and BT systems. For PBMC viability (referred to as PBMC Cytotoxicity within the assay endpoint names), cells were plated (75,000/well in a 96-well plate) and then chemical samples added for 1 h before addition of activators, SEB and TSST-1 (20 ng/mL final concentration each). Cells were incubated for 90 h. Then, Alamar Blue (20 uL/well) (Invitrogen, Cat DAL1100) was added for 6 h, and the plates were read with a fluorescence microplate reader at 546/580 nm (excitation/emission). For PBMC proliferation, cells were plated and activated as above but incubated for only 16 h prior to addition of Alamar Blue. Plates were read after 6 h.

Structure (SMILES)	outcome	AC50
Cc1ccc2c(c1N)C(=O)c1ccccc1C2=O	inactive	
CCOP(=S)(Oc1ccc([N+](=O)[O-])cc1)c1ccccc1 (stereo not given)	inactive	
CCOP(=S)(S)OCC	inactive	
CC(Cl)(Cl)C(=O)O	inactive	
Nc1cc2c3c(c1)C(c1ccccc1)=N[C@@H](NC(=O)c1cccnc1)C(=O)N3CC2	inactive	
CC(O)C(F)(F)C(F)(F)F (stereo not given)	inactive	
CCCCN(CCCC)N=O	inactive	
c1ccc(OP(Oc2ccccc2)Oc2ccccc2)cc1	inactive	
CCNc1nc(Cl)nc(NC(C)(C)C)n1	inactive	
[N-]=[N+]=[N-]	inactive	
Cc1c([N+](=O)[O-])cc2c(c1[N+](=O)[O-])C(C)(C)CC2(C)C	inactive	
O=C(O)C=CC(F)(C(F)(F)F)C(F)(F)F	inactive	
ClC(Cl)=C(c1ccc(Cl)cc1)c1ccccc1Cl		3.5 µM (active)
O=C(O)C1C(C(=O)O)C2(Cl)C(Cl)=C(Cl)C1(Cl)C2(Cl)Cl (stereo not given)	inactive	
CCN(CC)c1ccccc1	inactive	
CC(Cc1ccc(OCC(=O)O)cc1)NCC(O)c1csc(C(F)(F)F)n1 (stereo not given)	inactive	
O=P(Oc1ccccc1)(Oc1ccccc1)Oc1ccccc1	inactive	
O=C(O)C(F)(F)C(F)(F)C(=O)O	inactive	
OCC1CO1 (stereo not given)	inactive	
CSC(C)(C)C=NO	inactive	

Structure (SMILES)	outcome	AC50
OCC(F)(F)OC(F)(F)C(F)(F)OC(F)(F)C(F)(F)OC(F)(F)F		53.8 µM (active) and 53.2 µM (active)
O=C(O)C(F)(F)OC(F)(F)C(F)(F)OC(F)(F)C(=O)O	inactive	
CC(C)(C)c1ccccc1OP(=O)(Oc1ccccc1)Oc1ccccc1	inactive	
NC(=O)C(F)(F)C(F)(F)F	inactive	
O=S(=O)(F)C(F)(F)C(F)(F)C(F)(F)C(F)(F)C(F)(F)C(F)(F)C(F)(F)C(F)(F)F	inactive	
CCOP(=S)(OCC)SCn1nnc2ccccc2c1=O	inactive	
O=S1(=O)OCC2C(CO1)C1(Cl)C(Cl)=C(Cl)C2(Cl)C1(Cl)Cl (stereo not given)	inactive	
ClC1=C(Cl)C2(Cl)C3C(Cl)C(Cl)CC3C1(Cl)C2(Cl)Cl (stereo not given)		16.1 µM (active)
CC(C)(C)OOC(C)(C)C	inactive	
O=C(O)C(F)(OC(F)(F)C(F)(F)C(F)(F)F)C(F)(F)F (stereo not given)	inactive	
CCOc1ccc(C(C)(C)COCc2cccc(Oc3ccccc3)c2)cc1	inactive	
ClC(Cl)c1ccccc1	inactive	
O=C(O)C(F)(F)OC(F)(F)C(F)(F)OC(F)(F)F	inactive	
CCOS(=O)(=O)OCC	inactive	
CCC1(c2ccccc2)C(=O)N=C(O)NC1=O (stereo not given)	inactive	
COP(N)(=S)OC	inactive	
CCOP(=S)(OCC)SCSc1ccc(Cl)cc1	inactive	
CCOP(=S)(OCC)SCSCC	inactive	
OCC(F)(F)OC(F)(F)C(F)(F)OC(F)(F)C(F)(F)OC(F)(F)CO	inactive	
COP(=O)(CCC(=O)NCO)OC	inactive	
